# PubChem BioAssay (EPA / NIEHS)
# Calls of active or inactive are those of the source. The calls were made as follows: active = hit-call score of the fitted dose curve at least 0.9, where 1 is the maximum; inactive = score below 0.9.
# Tests used:
# [1] = APR_HepG2_CellCycleArrest_24hr: Apredica 24-hour HepG2 Assay for Cell Cycle Arrest (AID 2282905); conditions: imaging, actives raise or lower the signal;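 also: cell cycle arrest scored as ratio of 2N to 4N nuclear DNA content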
# In short: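 Readout: Hoechst 33342 nuclear DNA content by high-content fluorescent imaging, six images/well, 20x. Human HepG2 liver cells, 24 hr compound exposure, 0.39–200 uM, final DMSO 0.5% v/v. Gain or loss fitted relative to DMSO baseline.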
# [2] = APR_HepG2_NuclearSize_24hr: Apredica 24-hour HepG2 Assay for Nuclear Size (AID 2282907); conditions: high-content imaging, actives raise or lower the signal
# In short: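 Read-out: nuclear diameter from Hoechst 33342 (2 ug/mL) imaging of fixed HepG2 cells, 20x, six fields/well. Compounds ran at 0.39–200 uM for 24 hr, 0.5% DMSO final. Gain or loss was fitted bidirectionally relative to the DMSO baseline.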
# [3] = APR_HepG2_CellLoss_24hr: Apredica 24-hour HepG2 Assay for Cell Loss (AID 2282908); conditions: high-content imaging;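 as to AC50: fit in both directions so a hit may be cell loss or gain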
# In short: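 Read-out: Hoechst 33342-stained nuclei counted by automated fluorescence imaging after formaldehyde fixation and Triton permeabilization. Ten concentrations, 0.39 to 200 uM, duplicate wells, 0.5% DMSO final. Gain or loss of signal fitted relative to DMSO baseline.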
# [4] = APR_HepG2_MicrotubuleCSK_24hr: Apredica 24-hour HepG2 Assay for Microtubule CSK Stabilty (AID 2282909); conditions: HepG2 microtubule cytoskeleton imaging, actives raise or lower the signal
# In short: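 Read-out: alpha-tubulin immunofluorescence intensity by automated high-content imaging of fixed HepG2 cells after 24 h compound treatment. Ten concentrations, 0.39 to 200 uM, in duplicate; DMSO 0.5% v/v. Taxol positive control; DMSO-normalized bidirectional curve fitting.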
# [5] = APR_HepG2_MitoticArrest_24hr: Apredica 24-hour HepG2 Assay for Mitotic Arrest (AID 2282910); conditions: high-content imaging, actives raise or lower the signal
# In short: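 Treatment lasted 24 hr in the human HepG2 line at 0.39–200 uM, solvent held at 0.5% DMSO. Fixed cells were stained with Hoechst 33342 and anti-phospho-histone H3, imaged at 20x, and analysed by gain- or loss-of-signal fitting against DMSO.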
# [6] = APR_HepG2_MitoMembPot_24hr: Apredica 24-hour HepG2 Assay for Mitochondrial Membrane Potential (AID 2282911); conditions: imaging, actives raise or lower the signal
# In short: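 Human hepatoma HepG2 cultures received ten compound concentrations up to 200 uM for 24 hr. Membrane-potential dye signal, captured by automated fluorescence microscopy, was scored for gain or loss against DMSO controls.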
# [7] = APR_HepG2_MitoMass_24hr: Apredica 24-hour HepG2 Assay for Mitochondrial Mass (AID 2282912); conditions: high-content imaging, actives raise or lower the signal
# In short: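 HepG2, 24 hr dosing, 10 concentrations 0.39–200 uM in duplicate, DMSO 0.5% final. MitoTracker Red CMXRos 250 nM, 30 min pre-fix; 3.7% formaldehyde fix. Imaging-based fluorescence intensity; gain/loss fit vs DMSO baseline.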
# [8] = APR_HepG2_p53Act_24hr: Apredica 24-hour HepG2 Assay for p53 Activation (AID 2282913); conditions: high-content imaging, actives raise or lower the signal;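 also: p53 protein immunofluorescence averaged per cell in HepG2 with Hoechst nuclei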
# In short: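 Automated fluorescence imaging quantifies p53 immunostaining in HepG2 cells after a 24 hr exposure (0.39–200 uM, duplicate, 0.5% DMSO). Nuclei are located by Hoechst 33342 staining.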
# [9] = APR_HepG2_CellCycleArrest_72hr: Apredica 72-hour HepG2 Assay for Cell Cycle Arrest (AID 2282914); conditions: high-content imaging, actives raise or lower the signal
# In short: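 Cell cycle arrest in HepG2 was scored from nuclear DNA content after 72 hr compound treatment (0.39–200 uM). Activity, either gain or loss, was fitted against the DMSO baseline.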
# [10] = APR_HepG2_CellLoss_72hr: Apredica 72-hour HepG2 Assay for Cell Loss (AID 2282915); conditions: high-content imaging
# In short: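 HepG2 cells were exposed for 72 hr to compounds at 0.39–200 uM (ten concentrations, duplicate) in 0.5% v/v final DMSO. Nuclei were stained with Hoechst 33342 after 3.7% formaldehyde fixation, imaged at 20x, and counted; fits bidirectional versus DMSO.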
# [11] = APR_HepG2_P-H2AX_72hr: Apredica 72-hour HepG2 Assay for H2AX Phosphorylation (AID 2282916); conditions: imaging, actives raise or lower the signal;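 also: phospho-histone H2A.x immunostain intensity per cell marking DNA damage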
# In short: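 Readout: phospho-H2A.x immunofluorescence (FITC secondary) plus Hoechst nuclear stain, high-content imaging at 20x, six fields/well. HepG2, 72 hr compound exposure, 0.39–200 uM, final DMSO 0.5% v/v. Gain or loss fitted relative to DMSO baseline.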
# [12] = APR_HepG2_MitoMembPot_72hr: Apredica 72-hour HepG2 Assay for Mitochondrial Membrane Potential (AID 2282917); conditions: imaging, actives raise or lower the signal
# In short: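 HepG2 cells exposed 72 h to compounds at 0.39–200 uM (0.5% v/v DMSO, duplicates); MitoTracker Red CMXRos 250 nM loaded 30 min before 3.7% formaldehyde fixation, imaged by HCS fluorescence. Bidirectional fit versus DMSO.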
# [13] = APR_HepG2_MitoticArrest_72hr: Apredica 72-hour HepG2 Assay for Mitotic Arrest (AID 2282918); conditions: high-content imaging, actives raise or lower the signal
# In short: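 Mitotic arrest in HepG2 is scored from phospho-histone H3 staining after 72 hr dosing across 0.39–200 uM, with DMSO at 0.5% v/v. Nuclei are identified by Hoechst 33342 and fluorescence intensity is quantified per cell.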
# [14] = APR_HepG2_MicrotubuleCSK_72hr: Apredica 72-hour HepG2 Assay for Microtubule CSK Stabilty (AID 2282919); conditions: HepG2 microtubule cytoskeleton, high-content imaging, actives raise or lower the signal
# In short: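 Ten-point dosing (0.39–200 uM, 0.5% DMSO) of HepG2 for 72 hr, with taxol as the cytoskeletal positive control. The cells were formaldehyde-fixed and then stained with alpha-tubulin/Cy5 and Hoechst. Imaging at 20x used a −2 um Z offset for tubulin.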
# [15] = APR_HepG2_P-H2AX_24hr: Apredica 24-hour HepG2 Assay for H2AX Phosphorylation (AID 2282920); conditions: high-content imaging, actives raise or lower the signal
# In short: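 Signal comes from a FITC-labeled secondary detecting phospho-histone H2A.x in fixed HepG2 cells, quantified by automated imaging at 20x. Dosing ran 24 hr across 0.39–200 uM with 0.5% v/v DMSO.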
# [16] = APR_HepG2_StressKinase_72hr: Apredica 72-hour HepG2 Assay for Stress Kinase (AID 2282921); conditions: HepG2 stress kinase (phospho-c-Jun) imaging, actives raise or lower the signal
# In short: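 Phospho-c-Jun immunofluorescence measured by high-content imaging at 20x, six fields per well; bidirectional curve fitting against DMSO as baseline. Dosing: 0.39–200 uM, 72 h, 0.5% DMSO final.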
# [17] = APR_HepG2_StressKinase_24hr: Apredica 24-hour HepG2 Assay for Stress Kinase (AID 2282922); conditions: HepG2 stress kinase (phospho-c-Jun) imaging, actives raise or lower the signal
# In short: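 After 24 hr compound treatment (up to 200 uM, final DMSO 0.5% v/v), HepG2 cells are fixed and multiplex-labeled; phospho-c-Jun intensity is captured by high-content fluorescence imaging and analyzed relative to DMSO.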
# [18] = APR_HepG2_p53Act_72hr: Apredica 72-hour HepG2 Assay for p53 Activation (AID 2282923); conditions: high-content imaging, actives raise or lower the signal;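 also: average cellular p53 protein immunofluorescence intensity in HepG2 cells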
# In short: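 Readout: p53 immunofluorescence quantified by automated high-content imaging at 20x, six fields per well, nuclei located via Hoechst. Dosing ran 72 hr over ten concentrations from 0.39 to 200 uM; bidirectional curve fitting against DMSO baseline.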
# [19] = APR_HepG2_MitoMass_72hr: Apredica 72-hour HepG2 Assay for Mitochondrial Mass (AID 2282924); conditions: high-content imaging, actives raise or lower the signal;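 also: MitoTracker Red CMXRos stain intensity per cell imaged as mitochondrial mass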
# In short: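 Steps: treat HepG2 72 hr (0.39–200 uM, duplicate wells); load MitoTracker Red CMXRos, 250 nM, 30 min; fix with 3.7% formaldehyde, permeabilise with 0.5% Triton X-100; capture images, nuclei via Hoechst 33342; fit bidirectionally against DMSO.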
# [20] = APR_HepG2_NuclearSize_72hr: Apredica 72-hour HepG2 Assay for Nuclear Size (AID 2282925); conditions: high-content imaging, actives raise or lower the signal
# In short: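 Compounds (0.39–200 uM, final DMSO 0.5%) were applied to HepG2 for 72 hr. Cells were then formaldehyde-fixed, permeabilized and labelled with Hoechst 33342. Nuclear diameter was quantified from six images per well.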
smiles,measurement,setting,value
CCCCCCCCn1sccc1=O,AC50,[1],6.2 µM (active)
same,AC50,[2],10.7 µM (active)
same,AC50,[3],16.1 µM (active)
same,AC50,[4],79.4 µM (active)
same,AC50,[5],7.54 µM (active)
same,AC50,[6],53.4 µM (active)
same,outcome,[7],inactive
same,AC50,[8],3.62 µM (active)
same,outcome,[9],inactive
same,AC50,[10],5.76 µM (active)
same,AC50,[11],4.92 µM (active)
same,AC50,[12],96.1 µM (active)
same,AC50,[13],3.77 µM (active)
same,outcome,[14],inactive
same,AC50,[15],6.1 µM (active)
same,AC50,[16],5.97 µM (active)
same,AC50,[17],3.47 µM (active)
same,AC50,[18],3.54 µM (active)
same,AC50,[19],3.51 µM (active)
same,outcome,[20],inactive
OCCCl,outcome,[1],inactive
same,outcome,[2],inactive
same,outcome,[3],inactive
same,outcome,[4],inactive
same,outcome,[5],inactive
same,outcome,[6],inactive
same,outcome,[7],inactive
same,outcome,[8],inactive
same,outcome,[9],inactive
same,outcome,[10],inactive
same,outcome,[11],inactive
same,outcome,[12],inactive
same,outcome,[13],inactive
same,outcome,[14],inactive
same,outcome,[15],inactive
same,outcome,[16],inactive
same,outcome,[17],inactive
same,outcome,[18],inactive
same,outcome,[19],inactive
same,outcome,[20],inactive
CCC(C)c1ccc(O)cc1 (centres undefined),outcome,[1],inactive
same,outcome,[2],inactive
same,outcome,[3],inactive
same,outcome,[4],inactive
same,outcome,[5],inactive
same,outcome,[6],inactive
same,outcome,[7],inactive
same,outcome,[8],inactive
same,outcome,[9],inactive
same,outcome,[10],inactive
same,outcome,[11],inactive
same,outcome,[12],inactive
same,outcome,[13],inactive
same,outcome,[14],inactive
same,outcome,[15],inactive
same,outcome,[16],inactive
same,outcome,[17],inactive
same,outcome,[18],inactive
same,outcome,[19],inactive
same,outcome,[20],inactive
CCOc1cccc(C2(N3CCN(c4ccccc4)CC3)CCC(C)CC2)c1 (centres undefined),outcome,[1],inactive
same,outcome,[2],inactive
same,outcome,[3],inactive
same,outcome,[4],inactive
same,outcome,[5],inactive
same,outcome,[6],inactive
same,outcome,[7],inactive
same,outcome,[8],inactive
same,outcome,[9],inactive
same,outcome,[10],inactive
same,outcome,[11],inactive
same,outcome,[12],inactive
same,outcome,[13],inactive
same,outcome,[14],inactive
same,outcome,[15],inactive
same,outcome,[16],inactive
same,outcome,[17],inactive
same,outcome,[18],inactive
same,outcome,[19],inactive
same,outcome,[20],inactive
O=C(N[C@H](c1ccccc1)[C@@H]1CN2CCC1CC2)c1c(Cl)ccc(C(F)(F)F)c1Cl,AC50,[1],60.8 µM (active)
same,AC50,[2],88.8 µM (active)
same,AC50,[3],120 µM (active)
same,outcome,[4],inactive
same,AC50,[5],78.7 µM (active)
same,outcome,[6],inactive
same,outcome,[7],inactive
same,AC50,[8],101 µM (active)
same,AC50,[9],30.6 µM (active)
same,AC50,[10],64 µM (active)
same,AC50,[11],44 µM (active)
same,outcome,[12],inactive
same,AC50,[13],24 µM (active)
same,outcome,[14],inactive
same,AC50,[15],117 µM (active)
same,outcome,[16],inactive
same,outcome,[17],inactive
same,outcome,[18],inactive
same,outcome,[19],inactive
same,outcome,[20],inactive
CCCCC(CC)COC(=O)c1ccc(C(=O)OCC(CC)CCCC)c(C(=O)OCC(CC)CCCC)c1 (centres undefined),outcome,[1],inactive
same,outcome,[2],inactive
same,outcome,[3],inactive
same,outcome,[4],inactive
same,outcome,[5],inactive
same,outcome,[6],inactive
same,outcome,[7],inactive
same,outcome,[8],inactive
same,outcome,[10],inactive
same,outcome,[11],inactive
same,outcome,[12],inactive
same,outcome,[13],inactive
same,outcome,[14],inactive
same,outcome,[15],inactive
same,outcome,[16],inactive
same,outcome,[17],inactive
same,outcome,[18],inactive
same,outcome,[19],inactive
same,outcome,[20],inactive
